# According to PubChem BioAssay (NCATS):
# Inconclusive results are not listed. A number with no mark means an inactive call. Active and inactive are the calls of the source. The call rests on the fitted dose curve; in most records, active means well fitted cell-killing curve with a large enough effect; inconclusive means small, poorly fitted or top-dose-only effect; inactive means flat fitted curve, though single readings scatter.
# Assay: Quantitative highthroughput screen to assess conditional lethalithy of NOMO1 cells grown in RPMI1640 with untreated serum (RPMI+s) (AID 1963876); further: nearly all actives have a fitted effect of over 35% in size
# Details: NOMO1 AML cells in RPMI+serum, CellTiter-Glo viability, 48 h; series mostly up to 45.8 µM; viability: at the top concentration
# From the text: Assay Provider: Jason Cantor Ph.D.
# Department of Biochemistry
# University of Wisconsin-Madison, Madison, WI, USA
# Chemical screening studies have identified drug sensitivities across hundreds of cancer cell lines but most putative therapeutics fail to translate. Discovery and development of drug candidates in models that more accurately reflect nutrient levels in human blood is a major challenge. Here we performed high-throughput screens in conventional versus Human Plasma-Like Medium (HPLM) to identify compounds that were "missed" when screening using the artificial culture condition. Sets of conditional anticancer compounds spanned phases of clinical development and included non-oncology drugs were assessed. […] We also traced conditional phenotypes for several chemotherapeutics to availability of HPLM-specific metabolites and confirmed others for compounds whose reported targets are encoded by nonessential genes. Our findings establish generalizable strategies for exploiting conditional lethality in HPLM to reveal therapeutic candidates and mechanisms of action in cancer cells.
# Described herein are the results of each viability screens against three cell lines: NOMO1 (an acute myeloid leukemia cell line); P12-Ichikawa (a T-cell acute lymphoblastic leukemia); and SEM (a B-cell ALL). Each assay was screened using 3 different cell culture media: homemade human plasma-Like medium with 10% dialyzed fetal bovine serum (HPLM+ds); RPMI1640 with 10% untreated FBS and 5mM glucose (RPMI+s); and RPMI1640 with 10% dialyzed fetal bovine serum and 5 mM glucose (RPMI+ds).
# PROTOCOL TABLE (as described by Inglese J, Shamu CE and Guy RK. 2007)
# SEQUENCE No. (e.g., 1, 2, 3, etc.); […] (e.g., Cells, Incubation, Reagent, etc.); VALUE and DESCRIPTION.
# 1; Cells; 5 uL; white, solid bottom 1536-well Greiner assay plate.
# 2; Compounds; 23 nL; Kalypsis pin tool (Wako USA) equipped with a 1536-well pin head to transfer to the assay plates.
# 3; Incubation; 48 hours; 37C incubation.
# 4; Reagent; 3 uL; CellTiter Glo (Promega).
# 5; Incubation; 5 min, room temperature
# 6; Detection; Luminescence, Viewlux PerkinElmer.
# NOTES (numbers refer to Sequence numbers above)
# 1. Briefly, 5 ul of cell reagent was dispensed using a Multidrop Combi Dispenser. The NOMO1 and SEM cells were plated at 500 cells/well and the P12-Ichikawa line at 1000 cells/well.
# 2. After seeding the cells, 23 nL of MIPE 4.1 library compounds (in DMSO) were added to each plate using a Kalypsys 1536 Pintool dispenser. Bortezomib at final concentration of […] and DMSO were added to each plate as positive and negative controls respectively. For each screen, MIPE 4.1 compounds were added over an eleven-point concentration range […] in 3-fold dilutions.
# 3. Each plate was covered with a stainless steel gasketed lid to prevent evaporation and incubated for 48 hour at 37C, 95% relative humidity, and 5% CO2.
# 4-5. Three microliter CellTilter-GloTM luminescent substrate mix (Promega) reagent was added to the assay plate and incubated at room temperature for 5 min.
# 6. The luminescence signal was measured using a ViewLux (PerkinElmer) multiplate reader with a 2 second exposure time per plate. Data for each compound were normalized as percent viability such that measurements for DMSO and the empty well controls in each plate were defined as 100% and 0%, respectively.
# Potency means the concentration at half of the fitted maximal effect.
SMILES,viability,Potency
COCCOc1nc(-c2ccc(Cl)c(Cl)c2)n(-c2ccc(NC(=O)CCl)cc2)n1,97.5%,–
C[C@]12CC[C@@H]3c4ccc(O)cc4CC[C@H]3[C@H]1C[C@@H](O)[C@H]2O,104%,–
C[C@H](CCC(=O)O)[C@H]1CCC2C3C[C@H](O)[C@@H]4C[C@H](O)CC[C@]4(C)C3CC[C@@]21C (stereo not given in full),104%,–
COc1cccc(-c2ccc(NC(=O)C3=C(C(=O)O)CCC3)c(F)c2)c1,94.7%,–
O=C(NOC[C@H](O)CO)c1ccc(F)c(F)c1Nc1ccc(I)cc1F,–,0.187 µM (active)
C[C@@H](NCCCc1cccc(C(F)(F)F)c1)c1cccc2ccccc12,106%,–
Nc1cccc2c1C(=O)N(C1CCC(=O)NC1=O)C2=O (stereo not given),104%,–
FC(F)(F)c1ccc(CNc2ccc(Cc3c[nH]c4ncc(Cl)cc34)cn2)cn1,–,2.34 µM (active)
CN(C)CCC=C1c2ccccc2C=Cc2ccccc21,–,20.9 µM (active)
CC[C@@]1(O)C(=O)OCc2c1cc1n(c2=O)Cc2cc3c(CN(C)C)c(O)ccc3nc2-1,–,0.526 µM (active)
CC[C@]1(O)C[C@@H]2CN(CCc3c([nH]c4ccccc34)[C@@](C(=O)OC)(c3cc4c(cc3OC)N(C=O)[C@@H]3C45CCN4CC=C[C@](CC)([C@H]45)[C@@H](OC(C)=O)[C@]3(O)C(=O)OC)C2)C1 (stereo not given in full),108%,–
COC(=O)Nc1nc2ccc(S(=O)c3ccccc3)cc2[nH]1 (stereo not given),97%,–
COC(=O)[C@@H]1CC2=CC(=O)CC[C@]2(C)[C@@]23O[C@@H]2C[C@@]2(C)[C@H](CC[C@@]24CCC(=O)O4)[C@@H]13,101%,–
O=P(O)(O)C(O)(Cc1cccnc1)P(=O)(O)O,97.7%,–
Cc1[nH]c(=O)c(C#N)cc1-c1ccc2nccn2c1,92%,–
Cc1ccc(/C=N/NC(=O)c2ccccc2Oc2ccccc2)o1,102%,–
CC(=O)O[C@]1(C(C)=O)CC[C@@H]2[C@@H]3C[C@H](C)C4=CC(=O)CC[C@]4(C)[C@H]3CC[C@@]21C,102%,–
CC1(C)OC2CC3C4CC(F)C5=CC(=O)C=CC5(C)C4C(O)CC3(C)[C@]2(C(=O)CO)O1 (stereo not given in full),102%,–
OCCn1cc(-c2cnc3nnn(Cc4ccc5ncccc5c4)c3n2)cn1,105%,–
NC(=O)[C@@H](CCC(F)(F)F)N(Cc1ccc(-c2ncon2)cc1F)S(=O)(=O)c1ccc(Cl)cc1,78%,–

SMILES,viability,Potency
CC1(C)Cc2c(-c3ccccc3)c(-c3ccc(Cl)cc3)c(CC(=O)O)n2C1,93.6%,–
COC1CCC(N(C(=O)C2CCC(C)CC2)c2cc(C3=CCCCC3)sc2C(=O)O)CC1 (stereo not given),96.2%,–
CC(C)(CO)[C@@H](O)C(=O)NCCC(=O)O,109%,–
NC(=O)C1CCCc2c1[nH]c1ccc(Cl)cc21 (stereo not given),–,8.33 µM (active)
CCc1cc(-c2n[nH]c(C)c2-c2ccc3c(c2)OCCO3)c(O)cc1O,–,9.35 µM (active)
CN(C)CCN(Cc1ccc(Cl)cc1)c1ccccn1,105%,–
O=C1CCc2cc(OCCCCc3nnnn3C3CCCCC3)ccc2N1,101%,–
O=C(O)C1CCCN(CCC=C(c2ccccc2)c2ccccc2)C1 (stereo not given),101%,–
O=C(O)[C@H](CC(=O)N1C[C@@H]2CCCC[C@H]2C1)Cc1ccccc1,105%,–
O=c1[nH]c(=O)n([C@H]2C[C@@H](O)[C@@H](CO)O2)cc1C=CBr,96.4%,–
C[C@H](NC(=O)c1sccc1OCc1ccc(Cl)cc1)c1ccccc1,99.8%,–
COc1ccc(C2=N[C@H](c3ccc(Cl)cc3)[C@H](c3ccc(Cl)cc3)N2C(=O)N2CCNC(=O)C2)c(OC(C)C)c1,–,23.5 µM (active)
O=Nc1c(-c2c(O)[nH]c3cc(Br)ccc23)[nH]c2ccccc12,–,14.8 µM (active)
CN1CCC(COc2cnc(-c3cccc(Cn4nc(-c5cccc(C#N)c5)ccc4=O)c3)nc2)CC1,101%,–
CC(=O)Nc1cccc(-n2c(=O)n(C3CC3)c(=O)c3c(Nc4ccc(I)cc4F)n(C)c(=O)c(C)c32)c1,–,0.332 µM (active)
CCCCOc1ccc(C(=O)Nc2ccc(F)cc2F)cc1,94.4%,–
N=C(N=C(N)N)N1CCOCC1,92.2%,–
CC(=O)N[C@@H]1[C@H](O[C@@H]2c3ccc(c(Cl)c3)Oc3cc4cc(c3O[C@H]3O[C@H](CO)[C@@H](O)[C@H](O)[C@H]3NC(=O)CCCCCCCC(C)C)Oc3ccc(cc3Cl)C[C@H]3NC(=O)[C@H](N)c5ccc(O)c(c5)Oc5cc(O)cc(c5)[C@H](NC3=O)C(=O)N[C@H]4C(=O)N[C@H]3C(=O)N[C@@H]2C(=O)N[C@@H](C(=O)O)c2cc(O)cc(O[C@H]4O[C@H](CO)[C@@H](O)[C@H](O)[C@H]4O)c2-c2cc3ccc2O)O[C@H](CO)[C@@H](O)[C@@H]1O,106%,–
O=C(O)COCCN1CCN(C(c2ccccc2)c2ccc(Cl)cc2)CC1 (stereo not given),103%,–
O=C(O)c1c(Cl)c(Cl)c(Cl)c(Cl)c1-c1c2cc(I)c(=O)c(I)c-2oc2c(I)c(O)c(I)cc12,–,16.6 µM (active)
